High-throughput results as filed in PubChem.
This is a sample that favours compounds with a hit; in the whole collection about 9.5% have one here.
Tau FP inhib – tau fibrillization inhibition (FP); 280,000 compounds, 0.39% hits; Potency, µM (titrated, usually from 57.7 µM), hits mostly inhibitors; K18 P301L tau heparin fibrillization, Alexa594 FP, 6 h; P10636; also: nearly all actives have a fitted effect of over 55% in size
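Steps: dispense K18 P301L tau (15 uM plus 0.24 uM Alexa 594 tracer, final) in pH 7 sodium acetate; add compound; add heparin (20 uM final); incubate 6 hr, 37 C; add ThT (30 uM final); after 1 hr ambient, read FP.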
HPGD block – HPGD (human) dehydrogenase inhibition; Potency, µM, hits mostly inhibitors; P15428; purified HPGD, NADH fluorescence kinetic, PGE2 substrate; 150,000 compounds, 4.3% hits; active = well fitted inhibition curve with a large enough effect, not every such curve was filed as active; inconclusive = small, poorly fitted or top-dose-only effect, or another doubt; inactive = no such curve, though single readings can be large or run the other way
Target sequence (P15428 whole entry, looked up): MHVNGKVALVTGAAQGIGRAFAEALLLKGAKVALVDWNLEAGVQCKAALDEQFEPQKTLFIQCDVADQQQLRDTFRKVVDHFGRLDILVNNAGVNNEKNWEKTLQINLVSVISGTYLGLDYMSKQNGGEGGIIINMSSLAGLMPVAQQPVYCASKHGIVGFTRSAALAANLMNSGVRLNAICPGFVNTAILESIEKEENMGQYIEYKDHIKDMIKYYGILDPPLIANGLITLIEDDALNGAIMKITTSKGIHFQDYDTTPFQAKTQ
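20 nM HPGD preincubated 15 min at room temperature with compound in 50 mM Tris-HCl pH 8, 0.01% Tween 20. Started with 1 mM NAD+ and 30 uM prostaglandin E2; NADH fluorescence (360/450 nm) read 5 times over 30-s intervals, last minus first.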
Tau ThT inhib – blocks human tau fibril formation measured by thioflavin T; P10636; recombinant tau K18 P301L, heparin-induced fibrillization, ThT fluorescence; Potency, µM (doses to about 57.4 µM), most hits filed as inhibitors; 270,000 compounds, 2.1% hits; AID 1460; also: nearly all actives have a fitted effect of over 55% in size
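Aggregation was driven by heparin (20 uM final) acting on recombinant tau […] bearing P301L in 100 mM sodium acetate pH 7; fibrils were detected with Thioflavin T.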
ALDH1A1 inh – inhibitors of human aldehyde dehydrogenase 1A1; P00352; Purified ALDH1A1, NADH fluorescence, propionaldehyde substrate; Potency, µM (top dose mostly 75.3 µM), usual class: inhibitors; 220,000 compounds, 7.3% hits; active = well fitted inhibition curve with a large enough effect, not every such curve was filed as active; inconclusive = small, poorly fitted or top-dose-only effect, or another doubt; inactive = no such curve, though single readings can be large or run the other way
NPSR antagonist – antagonists of human neuropeptide S receptor cAMP signaling; CHO-NPSR cells, cAMP TR-FRET, antagonist mode; Potency, µM (top dose mostly 38.3 µM), hits mostly inhibitors; 220,000 compounds, 1% hits; AID 1461; also: nearly all actives have a fitted effect of over 50% in size
Target sequence (Q6W5P4 whole entry, looked up): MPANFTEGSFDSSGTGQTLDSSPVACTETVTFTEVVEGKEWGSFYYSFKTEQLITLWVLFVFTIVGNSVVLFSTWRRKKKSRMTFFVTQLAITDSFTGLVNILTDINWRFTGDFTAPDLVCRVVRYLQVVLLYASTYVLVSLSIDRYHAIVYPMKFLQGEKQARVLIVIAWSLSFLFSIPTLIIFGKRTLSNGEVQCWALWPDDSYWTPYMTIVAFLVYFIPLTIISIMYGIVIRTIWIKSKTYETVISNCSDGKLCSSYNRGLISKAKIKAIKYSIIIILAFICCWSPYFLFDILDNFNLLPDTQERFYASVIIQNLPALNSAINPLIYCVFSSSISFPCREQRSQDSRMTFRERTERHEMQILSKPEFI
Tau fluor cs – counter-screen for tau fibril formation inhibitors; tau K18 P301L Alexa594 fluorescence, heparin fibrillization; Potency, µM (top dose mostly 57.7 µM); 280,000 compounds, 0.93% hits; AID 1463; also: nearly all actives have a fitted effect of over 55% in size
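Human tau K18 P301L (15 uM unlabeled, 0.24 uM Alexa 594-labeled) in 100 mM sodium acetate pH 7 with 20 uM heparin, 6 hr at 37 C. ThT 30 uM added, 1 hr ambient; Alexa 594 FP and total fluorescence read at 555/632 nm.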
A number is an active result; . = inactive; ? = inconclusive; / = not tested or not shown; [ ] = another dose, or the depositor's remark. Unless noted, calls follow the shape of the dose curve; as a rule, active = well fitted curve in the direction sought with a large enough effect; inconclusive = small, poorly fitted or top-dose-only effect, or another doubt; inactive = no such curve, though single readings can be large; an effect the other way counts as inactive or inconclusive.

SMILES	Tau FP inhib	HPGD block	Tau ThT inhib	ALDH1A1 inh	NPSR antagonist	Tau fluor cs
Cc1nn(Cc2ccccc2)c(C)c1NC(=O)CCCn1nc([N+](=O)[O-])c(Cl)c1C	.	.	.	?	.	.
O=C(C[N+]1(CC#Cc2ccccc2)CCCCC1)c1ccc(Cl)cc1	.	/	.	22µM	.	.
O=C(COc1ccccc1[N+](=O)[O-])c1ccccc1	.	/	.	2µM	.	.
CCc1ccc(CNC(=O)c2ccc(NC(=O)N3CCCCc4ccccc43)cc2)cc1	.	/	.	/	/	.
Cc1ccc(S(=O)(=O)N(C)c2ccc(C(=O)N3CCCCC3)cc2)cc1	.	0.4µM	.	.	.	.
Cc1ccccc1-c1noc(-c2ccccc2OCC(=O)Nc2ccccc2[N+](=O)[O-])n1	.	/	.	/	/	?
Cc1ccc(S(=O)(=O)N(C)C)cc1NC(=O)c1cccnc1Oc1ccccc1	.	/	.	28µM	.	.
O=C(O/N=C/C1=C(Cl)c2ccccc2CC1)c1ccc(F)cc1	.	.	.	.	.	.
O=C(O)C(=Cc1ccc(-c2ccccc2)cc1)C(=O)O	/	.	/	.[13.5 µM]	/	/
O=C(CNCCC1=CCCCC1)Nc1ccccc1N1CCCCC1	.	?	.	9.5µM	?	.
O=[N+]([O-])c1ccc(N2CCN(C(=S)Nc3ccc(F)cc3F)CC2)cc1	.	/	?	11µM	.	.
Cc1ccc(CSCCNC(=O)CCSc2ccccc2)cc1	.	?	.	?	.	.
CC12CN3CC(C)(CN(C1)C3c1ccc3c(c1)OCO3)C2 (stereo unspecified)	.	/	.	.	.	.
COC(=O)[C@@H]1C=C[C@H](C)[C@H](CCOc2ccccc2)O1	.	.	.	.	/	.
CCOc1ccc(C(=O)Nc2ccc3nn(-c4ccc(OC)c(Cl)c4)nc3c2)cc1	?	/	?	/	/	.
O=C(N/N=C/c1ccc(-c2ccccc2[N+](=O)[O-])o1)c1cncc(Br)c1	?	.	7.9µM	.	.	?
C=CCN(Cc1cccc(OC)c1OC)S(=O)(=O)N(C)C	.	.	.	25µM	.	.
O=C(O)c1ccccc1/C=N/Nc1ccc(S(=O)(=O)N2CCCC2)cc1[N+](=O)[O-]	.	/	?	13µM	.	.
CCN(CC(=O)Nc1ccc2c(c1)OC(F)(F)O2)Cc1nc2ccccc2c(=O)[nH]1	.	.	.	?	.	.
O=S(=O)(c1ccccc1)c1nnn2c1nc(NCc1ccccc1)c1cc(Cl)ccc12	?	/	.	/	/	.
Cc1nc(N2CCN(Cc3ccccc3)CC2)nc2c1C(=O)CC(c1ccco1)C2 (stereo unspecified)	.	.	.	22.4µM	.	.
COCCCn1c(CCC(=O)O)ccc1-c1cccs1	.	?	?	?	.	.
COc1ccccc1CNC(=O)C(=O)NCC(c1cccs1)S(=O)(=O)c1ccccc1 (stereo unspecified)	.	/	.	/	/	.
CCCOC(=O)/C(=C\C=C\c1ccco1)NC(=O)c1ccccc1	?	/	?	20µM	.	.
CCCC(C(=O)O)N1C(=O)/C(=C/c2cccn2C)SC1=S (stereo unspecified)	.	18µM	.	.	.	.
SMILES	Tau FP inhib	HPGD block	Tau ThT inhib	ALDH1A1 inh	NPSR antagonist	Tau fluor cs
Oc1nc(Nc2ccc(F)cc2)sc1/C=C1\C=Nc2ccccc21	.	/	4.47µM	/	?	7.08µM[quencher]
CC(C)(C)c1ccc(NC(=S)NCc2cccnc2)cc1	.	/	.	/	.	.
O=C(c1cc2nc(-c3ccc(F)cc3)cc(C(F)(F)F)n2n1)N1CCCC1	.	3.5µM	.	.	.	.
CC(=O)c1ccc(-n2c(CCC(=O)O)ccc2-c2cccs2)cc1	.	.	?	3.5µM	.	.
CC(C)Oc1cc(NC(=O)CSCC(=O)Nc2cccc(C(F)(F)F)c2)c(Cl)cc1Cl	35µM	.	.	.	?	?
CC(=O)Nc1ccc(NC(=O)c2c(C)nn(-c3ccccc3)c2Cl)cc1C	.	/	?	?	.	.
C[n+]1cccc2cccc([O-])c21	?	/	16µM	.	.	.
Cc1cccc(NC(=S)N2CCCN(c3ncccc3[N+](=O)[O-])CC2)c1	.	/	.	14µM	.	.
C/C(=N\Nc1ccc(Cl)c(C(=O)O)c1)c1ccc[nH]1	.	/	?	/	.	.
CC(=O)Nc1ccc(C(=O)N/N=C/c2cc(Br)cc(Br)c2O)cc1	.	/	?	.	.	.
COc1ccc(C(=O)CC2(O)C(=O)N(Cc3ccccc3Cl)c3ccccc32)cc1 (stereo unspecified)	.	/	.	/	/	?
Cc1cccc2sc(NC(=O)C3CCCN(S(=O)(=O)c4cccc5nonc45)C3)nc12 (stereo unspecified)	.	.	.	.	.	.
COc1ccccc1Cn1cccc1C=O	.	/	.	14µM	.	.
CCN(C(=O)CN1C(=O)c2ccccc2Sc2ccc(C(=O)OC)cc21)c1cccc(C)c1	.	/	.	/	/	.
CN1/C(=C/C(=S)NC(=O)C2(C)CC2(Cl)Cl)C(C)(C)c2ccccc21 (stereo unspecified)	.	/	12.6µM	3.98µM	.	.
COc1cc2c3c(c1)/C(=C1/SC(NC(C)=O)=NC1=O)C(=O)N3C(C)(C)C=C2C	?	.	16µM	?	?	14µM[quencher]
CSc1cccc(NC(=O)Cn2ncn3c(cc4ccccc43)c2=O)c1	.	/	.	/	/	20µM[quencher]
O=C(NCC1CCCO1)c1ccccc1 (stereo unspecified)	.	20µM	.	.	.	.
Cc1cc(NC(=O)c2ccc(NC(=O)C(C)Oc3ccccc3)cc2)no1 (stereo unspecified)	.	.	.	.	.	.
O[C@@H](c1cc(C(F)(F)F)nc2c(Cl)cc(Cl)cc12)C1CCCCN1 (stereo partly specified)	/	.	/	.[13.5 µM]	/	/
Cn1c(C(=O)Nc2ccc3c(c2)OCCO3)cc2c(=O)n(C)c3ccccc3c21	?	?	?	25.1µM	.	?
O=[N+]([O-])c1ccc(N/N=C/c2cccc(O)c2O)c(S(=O)(=O)N2CCOCC2)c1	.	/	?	.	.	?
Cc1ccc(S(=O)(=O)NCc2c(-c3ccccc3)noc2C)cc1	.	/	.	4µM	.	.
O=C(Oc1ccccc1F)c1nc(SCc2ccc(F)cc2)ncc1Cl	.	/	20µM	/	/	.
O=C1c2ccccc2C(=O)C12OC2c1ccc(Cl)cc1 (stereo unspecified)	?	.	3.2µM	0.79µM	?	.
